In the library only some 4.1% were active in any assay of this set; here they are far more common.
DAX1 inh-1 = inhibitors of DAX1 repression of SF-1 activated StAR promoter | HEK293T StAR-luciferase reporter, SF-1/DAX-1 repression relief | inhibition, % at 6.8 µM | hit rate 1.1% among 370,000 | AID 652010;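 active = inhibition above the mean over all tested compounds plus 3 SD, cut at about 3.6% in these data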;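 note: 0% = DAX-1 cells with DMSO and 100% = cells lacking DAX-1 with DMSO; higher inhibition means more luminescence from relief of DAX-1 repression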
hcDAF-12 act = activators of H. contortus DAF-12 nuclear receptor. AID 652067. HEK293 hcDAF-12 lit1-tk-luc reporter, luminescence; 0% DMSO, 100% Δ7-dafachronic acid. hit rate 1.4% among 370,000. activation, % at 6.8 µM;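 active = activation above the mean of all tested compounds plus 3 SD, cut at about 5.5% in these data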;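 note: 100% = response to 3 µM Δ7-dafachronic acid high control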
DAX1 inh-2 = NR0B1 (DAX1) inhibition; HEK293 Gal4-DAX1 luciferase reporter, luminescence; hit rate 0.99% among 340,000; inhibition, % at 6.75 µM;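 active = inhibition above the mean over all tested compounds plus 3 SD, cut at about 4.2% in these data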;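 note: 0% = DAX1-transfected cells with DMSO and 100% = empty-vector control cells with DMSO; inhibition shows as a rise in luminescence from relieved DAX1 repression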
Target sequence (P51843 207-470 limits assumed): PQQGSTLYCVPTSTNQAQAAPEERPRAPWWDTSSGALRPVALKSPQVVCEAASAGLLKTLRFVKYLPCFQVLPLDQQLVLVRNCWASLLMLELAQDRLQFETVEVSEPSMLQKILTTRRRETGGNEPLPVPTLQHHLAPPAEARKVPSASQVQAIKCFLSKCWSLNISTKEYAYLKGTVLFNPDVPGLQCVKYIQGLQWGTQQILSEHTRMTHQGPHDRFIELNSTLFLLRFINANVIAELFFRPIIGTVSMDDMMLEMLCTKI
hgDAF-12 ag = hgDAF-12 agonism, primary luciferase screen. HEK293 GAL4-hgDAF12 UAS-luciferase reporter, agonist luminescence; normalized to butyrate control. AID 687014. hit rate 1.8% among 370,000. activation, % at 6.8 µM;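 active = activation above a cutoff set at the mean of all screened compounds plus 3 SD, cut at about 10% in these data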;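 note: 0% = DMSO wells and 100% = sodium butyrate wells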
ssDAF12 agonist = activators of S. stercoralis DAF-12 nuclear receptor; HEK293 ssDAF-12/GRIP1 lit1-tk-luc reporter, luminescence; % of 3 µM dafachronic acid response; AID 652126; activation, % at 6.8 µM; hit rate 1% among 370,000;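 active = activation above the mean over all tested compounds plus 3 SD, cut at about 0.9% in these data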;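 note: 0% = DMSO-only wells and 100% = 3 µM delta7-dafachronic acid wells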
The depositor's hits bear a star.

Screening Cc1cc(C)cc(C(=O)NCCC(=O)N2CCC3(CC2)NCCc2[nH]cnc23)c1 returned DAX1 inh-1 3.9*, hcDAF-12 act -0.1, DAX1 inh-2 0.5, hgDAF-12 ag 0.2 and ssDAF12 agonist -1.6.
Cc1ccc([N+](=O)[O-])cc1-c1ccc(/C=N/NC(=O)CN2CCOCC2)o1 was read as DAX1 inh-1 -0.1, hcDAF-12 act 1.2, DAX1 inh-2 -1.1, hgDAF-12 ag 2.3 and ssDAF12 agonist 0.9*.
For O=C(CSc1nnc(-c2cccnc2)n1-c1ccc(Cl)cc1)Nc1cccc2ccccc12 the results were DAX1 inh-1 -0.7, hcDAF-12 act -0.3, hgDAF-12 ag -3.3 and ssDAF12 agonist -1.5.
For O=C(NCCN1CCC(n2c(=O)[nH]c3ccccc32)CC1)c1ccc(C(F)(F)F)cc1C(F)(F)F the results were DAX1 inh-1 -4.9, hcDAF-12 act -3.1, hgDAF-12 ag -4.3 and ssDAF12 agonist -1.5.
For CC(C)OC(=O)CSc1nnc(-c2ccc(C(C)(C)C)cc2)n1N the results were DAX1 inh-1 1.0, hcDAF-12 act -0.5, DAX1 inh-2 5.0*, hgDAF-12 ag 3.4 and ssDAF12 agonist -0.9.
For NS(=O)(=O)c1ccc(NC(=O)c2cccc3cc4ccccc4nc23)cc1 the results were DAX1 inh-1 -2.9, hcDAF-12 act -2.6, DAX1 inh-2 -1.2, hgDAF-12 ag 1.1 and ssDAF12 agonist 0.9*.
`COc1ccc(-c2ccc3sc4ccccc4c(=O)c3c2)cn1` gave DAX1 inh-1 0.6, hcDAF-12 act 1.9, DAX1 inh-2 2.1, hgDAF-12 ag 10.5* and ssDAF12 agonist -0.6.
Screening CC(NC(=O)c1cccc(Cl)c1)C1CC2CCC1C2 (stereo unspecified) returned DAX1 inh-1 -0.5, hcDAF-12 act 0.0, DAX1 inh-2 2.1, hgDAF-12 ag 0.7 and ssDAF12 agonist -0.6.
`CCc1cc2c(nc1CC)CCCN2Cc1ccc(Br)cc1` gave DAX1 inh-1 -1.4, hcDAF-12 act -1.8, hgDAF-12 ag -1.1 and ssDAF12 agonist -1.0.
`C=CCOC(=O)C1=C(C)NC(SCC(=O)N(CC)CC)=C(C#N)C1c1ccccc1` (stereo unspecified) gave DAX1 inh-1 -1.5, hcDAF-12 act -4.4, DAX1 inh-2 -3.5, hgDAF-12 ag -10.0 and ssDAF12 agonist -1.6.
O=C(NC(=S)Nc1ccc(N2CCOCC2)cc1)c1cccs1 was read as DAX1 inh-1 4.0*, hcDAF-12 act 3.6, DAX1 inh-2 3.0, hgDAF-12 ag 12.1* and ssDAF12 agonist 0.6.
For O=C(/C=C\Nc1ccccn1)c1ccc(Cl)cc1 the results were DAX1 inh-1 4.2*, hcDAF-12 act 5.5, DAX1 inh-2 -4.5, hgDAF-12 ag 7.4 and ssDAF12 agonist -0.3.
`CCCC/C=C1/C(c2ccccc2)N(Cc2ccc(OC)cc2OC)C2=NC(c3ccccc3)CC(=O)N21` (stereo unspecified) gave hcDAF-12 act -0.6, hgDAF-12 ag 4.6 and ssDAF12 agonist -2.1.
For O=S1(=O)c2ccc(Br)cc2N2CC[C@H](C2)N1Cc1ccc(Cl)cc1 the results were DAX1 inh-1 0.0, hcDAF-12 act -0.7, DAX1 inh-2 -0.7, hgDAF-12 ag 0.2 and ssDAF12 agonist -0.7.
Screening CCn1c(SCC(=O)Nc2ccc3c(c2)OCO3)nnc1C1CC1 returned DAX1 inh-1 -0.3, hcDAF-12 act 0.2, DAX1 inh-2 4.9*, hgDAF-12 ag 1.6 and ssDAF12 agonist -0.5.
COc1ccc(C2CC(c3ccc(Cl)cc3)=NN2c2ccc(S(N)(=O)=O)cc2)cc1 (stereo unspecified) was read as DAX1 inh-1 -1.4, hcDAF-12 act -0.2, DAX1 inh-2 -0.4, hgDAF-12 ag 0.9 and ssDAF12 agonist -0.8.
`O=C(c1cc(-c2ccccc2)on1)N1CCN(c2ccccc2)CC1` gave DAX1 inh-1 0.2, hcDAF-12 act -1.1, DAX1 inh-2 0.8, hgDAF-12 ag -0.1 and ssDAF12 agonist -0.7.
For CCN=C1NC(c2ccc(F)cc2)C(C(=O)OC)=C(C)N1Cc1ccccc1C(F)(F)F (stereo unspecified) the results were DAX1 inh-1 3.1, hcDAF-12 act -2.4, hgDAF-12 ag 10.2 and ssDAF12 agonist -1.2.
For O=C(NC(=S)Nc1cccc(O)c1)c1ccco1 the results were DAX1 inh-1 1.0, hcDAF-12 act 0.5, DAX1 inh-2 3.7, hgDAF-12 ag 9.5 and ssDAF12 agonist 1.7*.
`COc1cccc(-c2noc(-c3ccoc3C)n2)c1` gave DAX1 inh-1 3.2, hcDAF-12 act 2.1, DAX1 inh-2 2.5, hgDAF-12 ag 12.3* and ssDAF12 agonist 0.5.
CC(C)C[C@H]1COc2cc(Br)ccc2S(=O)(=O)N1Cc1cccc(Cl)c1 was read as DAX1 inh-1 0.8, hcDAF-12 act -0.4, hgDAF-12 ag 3.7 and ssDAF12 agonist -0.7.
`CCc1cc2c(=O)c(-c3nc(C)cs3)coc2cc1O` gave DAX1 inh-1 0.5, hcDAF-12 act 3.0, DAX1 inh-2 2.2, hgDAF-12 ag 4.6 and ssDAF12 agonist 0.5.
Screening O=C1NC(Cc2ccccc2)c2nc3ccccc3c(=O)n2-c2cc3ccccc3cc21 (stereo unspecified) returned DAX1 inh-1 -7.6, hcDAF-12 act -1.8, DAX1 inh-2 -0.4, hgDAF-12 ag -3.2 and ssDAF12 agonist -0.6.
CCOc1ccc(/C=C2/SC(=O)NC2=S)cc1 was read as DAX1 inh-1 0.3, hcDAF-12 act 2.5, DAX1 inh-2 3.9, hgDAF-12 ag 3.6 and ssDAF12 agonist 0.2.
`COC(CNC(=O)c1ccc(CS(=O)(=O)c2c(Cl)cccc2Cl)o1)OC` gave DAX1 inh-1 -0.4, hcDAF-12 act 1.2, DAX1 inh-2 0.6, hgDAF-12 ag -0.3 and ssDAF12 agonist -1.2.
For Cc1ccc(SCC(=O)O/N=C(\N)c2cccc([N+](=O)[O-])c2)cc1 the results were DAX1 inh-1 0.1, hcDAF-12 act 0.5, DAX1 inh-2 1.2, hgDAF-12 ag -0.2 and ssDAF12 agonist -0.1.
For O=C1c2ccccc2S(=O)(=O)c2cc(N3CCN(c4ccccc4)CC3)ccc21 the results were DAX1 inh-1 0.6, hcDAF-12 act -1.3, hgDAF-12 ag 2.3 and ssDAF12 agonist -1.1.
For COc1ccc(-c2noc(-c3ccoc3C)n2)cc1OC the results were DAX1 inh-1 1.6, hcDAF-12 act 1.8, DAX1 inh-2 2.7, hgDAF-12 ag 2.8 and ssDAF12 agonist -0.3.
Screening CC(=O)c1sc(NC(=O)c2ccc(C)c(C)c2)nc1C returned DAX1 inh-1 2.3, hcDAF-12 act 2.0, DAX1 inh-2 6.2*, hgDAF-12 ag 13.0* and ssDAF12 agonist -1.2.
Screening O=C(N/N=C/C=C\c1ccccc1[N+](=O)[O-])c1ccccn1 returned DAX1 inh-1 -0.7, hcDAF-12 act 1.2, DAX1 inh-2 1.7, hgDAF-12 ag 10.7* and ssDAF12 agonist -0.6.
For O=C(Nc1ccccc1)C1Cc2ccccc2CN1C(=O)c1ccco1 (stereo unspecified) the results were DAX1 inh-1 2.6, hcDAF-12 act 6.3*, DAX1 inh-2 2.6, hgDAF-12 ag 12.7* and ssDAF12 agonist 1.0*.
Screening COCCN1CN(S(=O)(=O)c2ccccc2)c2nc3ccccc3nc21 returned DAX1 inh-1 -0.7, hcDAF-12 act -1.3, DAX1 inh-2 0.0, hgDAF-12 ag -0.1 and ssDAF12 agonist -1.4.

Assay outcomes: PubChem BioAssay, The Scripps Research Institute Molecular Screening Center
